JMJD2A Tudor = blocks the human JMJD2A Tudor domain; 390,000 compounds, 4.4% hits; AlphaScreen JMJD2A-Tudor / H3K4me3 peptide binding; Potency, µM (titrated, usually from 114 µM), inactives show top-dose activity change, negative = inhibition, hits mostly inhibitors; O75164; further: potency means the concentration at half of the fitted maximal effect; on the % scale 0 is the no-effect control and ±100 the full control effect; nearly all actives have a fitted effect of over 50% in size
CtBP-E1A blk = inhibitors of CtBP/E1A interaction; AlphaScreen GST-E1A/His-CtBP binding, 1536-well; active compounds read low; activity change, % (test concentration not listed); 340,000 compounds, 0.49% hits; in the data active means activity change below about -65%; inconclusive means mostly about -30% to -63%; further: on the % scale 0 is the no-effect control and ±100 the full control effect
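Homogeneous bead-based format: GST-tagged E1A captured on glutathione donor beads, His-tagged CtBP on nickel acceptor beads; compounds precede bead addition by 2 h at 37 °C.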
Six1-Eya2 inh = Six1/Eya2 interaction inhibition; Q15475+O00167; AlphaScreen GST-Six1/His-Eya2 binding, biochemical; active compounds read low; activity change, % (test concentration not listed); 360,000 compounds, 0.56% hits; in the data active means activity change below about -65%; inconclusive means mostly about -30% to -63%; further: on the % scale 0 is the no-effect control and ±100 the full control effect
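AlphaScreen luminescence read after one hour at 37 °C in darkness. Pin-transferred compounds met GST-Six1 and His-Eya2 protein (5X stock 250 nM/500 nM) plus glutathione donor and Ni-chelate acceptor beads (5X, 50 ug/mL).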
G9a block = inhibitors of human histone lysine methyltransferase G9a. G9a H3K9 monomethylation, AlphaScreen, 2 h. Q96KQ7. Potency, µM (titrated, usually from 102 µM), inactives show top-dose activity, negative = inhibition, actives largely listed as inhibitors. 350,000 compounds, 8.8% hits; further: potency means the concentration at half of the fitted maximal effect; on the % scale 0 is the no-effect control and ±100 the full control effect; nearly all actives have a fitted effect of over 75% in size
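AlphaScreen detection with an anti-monomethyl H3K9 antibody quantified product after a 2 h room-temperature reaction containing 500 nM biotinylated H3K9 peptide, 20 µM SAM and 20 nM enzyme, which had been preincubated 15 min with compound.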
BAZ2B block = inhibitors of human BAZ2B bromodomain. Q9UIF8. AlphaScreen BAZ2B-H3K14Ac peptide displacement. Potency, µM (titrated, usually from 114 µM), inactives show top-dose activity change, negative = inhibition, actives largely listed as inhibitors. 360,000 compounds, 4.4% hits. AID 504333; further: potency means the concentration at half of the fitted maximal effect; on the % scale 0 is the no-effect control and ±100 the full control effect; nearly all actives have a fitted effect of over 60% in size
Target sequence (Q9UIF8 whole entry, looked up): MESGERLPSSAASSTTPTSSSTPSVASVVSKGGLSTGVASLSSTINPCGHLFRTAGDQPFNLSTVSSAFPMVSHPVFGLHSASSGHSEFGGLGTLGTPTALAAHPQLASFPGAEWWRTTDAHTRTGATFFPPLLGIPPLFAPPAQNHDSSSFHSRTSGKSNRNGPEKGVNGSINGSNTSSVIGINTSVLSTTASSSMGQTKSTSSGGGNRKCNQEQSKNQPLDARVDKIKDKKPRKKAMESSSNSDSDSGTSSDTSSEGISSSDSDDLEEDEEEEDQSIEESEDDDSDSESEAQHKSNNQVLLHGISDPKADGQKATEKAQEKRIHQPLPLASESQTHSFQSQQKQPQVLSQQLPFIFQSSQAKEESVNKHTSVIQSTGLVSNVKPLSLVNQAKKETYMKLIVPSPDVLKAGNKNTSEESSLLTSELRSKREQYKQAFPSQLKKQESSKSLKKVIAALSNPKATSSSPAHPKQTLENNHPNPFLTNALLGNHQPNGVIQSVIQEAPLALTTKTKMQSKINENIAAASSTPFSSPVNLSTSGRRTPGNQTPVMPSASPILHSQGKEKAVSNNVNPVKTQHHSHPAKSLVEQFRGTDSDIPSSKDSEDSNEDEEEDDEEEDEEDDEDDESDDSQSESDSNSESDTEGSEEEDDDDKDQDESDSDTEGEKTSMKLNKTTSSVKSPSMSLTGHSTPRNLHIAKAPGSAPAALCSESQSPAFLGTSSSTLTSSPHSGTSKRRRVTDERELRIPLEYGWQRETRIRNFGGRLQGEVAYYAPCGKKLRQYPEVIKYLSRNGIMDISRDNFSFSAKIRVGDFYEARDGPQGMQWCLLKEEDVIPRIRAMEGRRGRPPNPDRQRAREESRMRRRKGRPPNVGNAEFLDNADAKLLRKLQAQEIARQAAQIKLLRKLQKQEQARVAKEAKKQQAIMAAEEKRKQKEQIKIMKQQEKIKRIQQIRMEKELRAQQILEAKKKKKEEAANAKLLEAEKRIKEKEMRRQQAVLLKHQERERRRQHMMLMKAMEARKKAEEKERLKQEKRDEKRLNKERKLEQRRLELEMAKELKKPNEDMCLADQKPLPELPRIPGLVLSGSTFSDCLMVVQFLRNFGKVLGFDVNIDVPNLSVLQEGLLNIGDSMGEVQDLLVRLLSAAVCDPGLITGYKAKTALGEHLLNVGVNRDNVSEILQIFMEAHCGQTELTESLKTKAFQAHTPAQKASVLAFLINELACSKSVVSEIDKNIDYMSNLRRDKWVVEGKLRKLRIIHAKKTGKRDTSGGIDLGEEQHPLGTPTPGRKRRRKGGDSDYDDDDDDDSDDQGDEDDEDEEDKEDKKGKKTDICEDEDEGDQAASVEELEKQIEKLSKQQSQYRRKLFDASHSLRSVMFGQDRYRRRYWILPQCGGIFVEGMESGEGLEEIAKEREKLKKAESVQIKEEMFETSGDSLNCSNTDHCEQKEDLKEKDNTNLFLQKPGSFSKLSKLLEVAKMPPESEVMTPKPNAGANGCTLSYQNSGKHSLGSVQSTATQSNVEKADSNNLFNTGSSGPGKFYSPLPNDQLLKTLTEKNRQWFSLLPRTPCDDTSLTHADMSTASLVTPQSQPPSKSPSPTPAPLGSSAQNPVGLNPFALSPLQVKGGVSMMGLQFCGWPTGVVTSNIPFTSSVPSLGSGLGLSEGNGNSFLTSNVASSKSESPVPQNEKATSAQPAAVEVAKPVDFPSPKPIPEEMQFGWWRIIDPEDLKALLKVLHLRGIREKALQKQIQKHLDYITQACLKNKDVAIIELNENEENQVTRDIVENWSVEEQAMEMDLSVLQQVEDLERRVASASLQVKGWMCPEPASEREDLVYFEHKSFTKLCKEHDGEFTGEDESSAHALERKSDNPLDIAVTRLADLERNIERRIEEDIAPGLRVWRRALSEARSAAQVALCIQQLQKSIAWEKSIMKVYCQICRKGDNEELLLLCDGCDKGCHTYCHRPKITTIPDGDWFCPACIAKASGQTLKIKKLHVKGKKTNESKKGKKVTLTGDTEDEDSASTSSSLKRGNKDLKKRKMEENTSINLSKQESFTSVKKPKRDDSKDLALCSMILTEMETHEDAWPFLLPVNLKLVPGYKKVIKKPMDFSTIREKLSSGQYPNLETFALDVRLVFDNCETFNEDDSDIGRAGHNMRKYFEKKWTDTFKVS
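AlphaScreen displacement: compounds (up to 110uM) incubated 30 min at room temperature with a preformed 50 nM BAZ2B/50 nM biotinylated H3K14Ac peptide complex in PBS pH 7.4 with Tween-20. Donor and acceptor beads at 10 ug/mL final added, 20 min light-protected before reading.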
HP1b chromo inh = HP1-beta chromodomain-methylated histone interaction inhibition. 390,000 compounds, 0.56% hits. AID 540317. AlphaScreen HP1-beta / biotin-H3K9me3 peptide binding. Potency, µM (highest dose often 114 µM), for inactives: at the top dose activity change, negative = inhibition, most hits filed as inhibitors; further: potency means the concentration at half of the fitted maximal effect; nearly all actives have a fitted effect of over 70% in size
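AlphaScreen: HP1-beta (50 nM) preformed 30 min with biotin-H3(1-18)K9me3 peptide (50 nM) in PBS pH 7.4, 0.01% Tween-20. Compound added for 30 min at RT, then streptavidin donor/nickel chelate acceptor beads (10 ug/mL) for 30 min.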
* = called active by the depositor; ? = inconclusive; / = no result given; ! = a repeat was not active; [ ] = remark or other dose. A selection: hits, their analogues and other compounds. The true share with any hit is near 10%. Unless noted, the call rests on the fitted dose curve; in most records, active means well fitted inhibition curve with a large enough effect; inconclusive means small, poorly fitted or top-dose-only effect; inactive means no such curve, though single readings can be large or run the other way.

SMILES | JMJD2A Tudor | CtBP-E1A blk | Six1-Eya2 inh | G9a block | BAZ2B block | HP1b chromo inh
Cc1sc2nc(CN3CCN(c4ccc(O)cc4)CC3)[nH]c(=O)c2c1C | ? | 1 | -16 | / | ? | ?
CC(C)c1ccc2c(c1)C(c1cccs1)=NNC(c1ccncc1)=N2 | -33% | 2 | -1 | 28µM* | ? | 13%
Cc1cccc(-n2c(O)c(C=Nc3ccc(O)cc3)c3ccccc3c2=O)n1 | -24% | 0 | -6 | 50µM* | ? | 10%
Cc1cc2nc(N3C(=O)CNC3=S)sc2cc1C | -20% | 0 | -1 | 1% | 45µM* | 29%
CCOC(=O)c1sc(NS(=O)(=O)c2ccc(C)cc2)nc1C | -7% | 8 | -4 | 50µM* | ? | 39%
Cn1cccc1-c1cc(C(=O)N/N=C/c2ccc(Cl)cc2)[nH]n1 | ? | ? | -15 | -15% | 50µM* | -28%
O=C(Cc1ccc(S(=O)(=O)N2CCOCC2)s1)NCC(=O)Nc1ccccc1Br | -3% | 0 | 0 | 2%[0.501 µM] | -30% | 37%
COc1ccccc1Nc1nc(-c2cccc(N3C(=O)c4ccccc4C3=O)c2)cs1 | -13% | -14 | 2 | 25µM* | -3% | 17%
O=C1C=C(c2ccccc2)OC(c2ccccc2)O1 (stereo unspecified) | 14% | 13 | 2 | ? | 50µM* | 81%
O=C1CCCc2c1sc1nc3n(c(=O)c21)CCCCC3 | -12% | -2 | -2 | -33% | 0% | 60%
Cc1cc(C)c2c(=O)cc(CSc3nnc(-c4ccccc4)n3C)[nH]c2c1 | 2% | / | / | 23%[59 µM] | 2% | 28%[57 µM]
COc1ccc(N=Nc2ccc(N)nc2N)cc1 | 40µM* | ? | ? | 28µM* | 40µM* | ?
COc1ccc(C2=C(C#N)C(=O)OC2)cc1 | -21% | 3 | 0 | 32µM* | ? | 47%
CC1=C(C(=O)OC(C)C)C(c2cccc([N+](=O)[O-])c2)C(C(=O)OC2CN(C(c3ccccc3)c3ccccc3)C2)=C(N)N1 (stereo unspecified) | / | / | / | -7%[12.7 µM] | / | /
COc1ccc(S(=O)(=O)N2CCCCCC2)cc1NC(=O)c1ccccc1S(C)(=O)=O | -8% | 7 | -11 | -1%[2.33 µM] | 1% | 34%
CC1Cc2ccccc2N1C(=O)CSc1ncccc1C(=O)O (stereo unspecified) | -12% | 4 | 4 | 79µM* | -4% | 18%
CCOC(=O)c1ccc(CSC(=N)N)o1 | -4%[11.4 µM] | -16 | 2 | -6% | -1% | 56%
C(=N\Nc1nc(-c2ccccc2)cs1)/c1ccco1 | ? | -26 | -11 | 13µM* | 40µM* | ?
O=C(/C=C/c1ccc(Br)cc1)c1ccco1 | -11% | 6 | 11 | 0%[59 µM] | 1% | 6%
Cc1cccc(-n2c(=S)[nH]c3c(oc4ccccc43)c2=O)c1 | -1% | 3 | -1 | 13µM* | -6% | 26%
COc1ccc(Nc2c(-c3ccsc3)nc3nc(C)cc(C)n23)cc1 | -32% | / | / | -23%[59 µM] | ? | 7%
O=S(=O)(Nc1cccc2cccnc12)c1ccc(S(=O)(=O)N2CCCC2)cc1 | -19% | -90* | -76* | 12%[59 µM] | ? | 21%
CCN1CCN(c2cc(C)c3cc(NC(=S)NCc4cccs4)ccc3n2)CC1 | ? | / | -6 | 45µM* | -37% | -5%[57 µM]
CC1CC2C3CCC4=CC(=O)C=C[C@@]4(C)[C@]3(F)C(O)C[C@]2(C)[C@]1(O)C(=O)COP(=O)(O)O (stereo partly specified) | / | / | / | -1%[2.33 µM] | / | /
[O-]/C(=C(\C(=S)Nc1cccc2ccccc12)[n+]1cccc(CO)c1)c1ccc(Cl)s1 | ? | -12 | -8 | 40µM* | 32µM* | -26%
SMILES | JMJD2A Tudor | CtBP-E1A blk | Six1-Eya2 inh | G9a block | BAZ2B block | HP1b chromo inh
O=C(COC(=O)c1ccccc1O)NCCCc1ccccc1 | 79µM* | -1 | -2 | -32% | 20% | 4%
CC1(Br)C(Sc2ccccc2[N+](=O)[O-])=Nc2ccccc21 (stereo unspecified) | / | -23 | ? | / | / | /
[O][C@H]1[C@@H](O)[C@@H](CO)O[C@@H](O[C@@H]2[C@@H]3OC[C@H]2O[C@H](O[C@@H]2[C@@H](O)[C@H](C[C@@H]4[C@@H]5OC[C@H]4O[CH][C@@H]5O)O[C@H](CO)[C@@H]2OS(=O)(=O)O)[C@@H]3OS(=O)(=O)O)[C@@H]1O | / | / | / | 16µM* | / | /
N#CC(C#N)=C1C=CC=CN1/C(=C\c1ccccc1Cl)C(=O)c1ccccc1 | 50µM* | 7 | ? | 14µM* | ? | ?
COc1ccc(-c2nn(-c3ccccc3)cc2C(=O)NCC2CCCO2)cc1 (stereo unspecified) | -22% | 0 | -1 | 9% | -8% | 9%
CCOC(=O)C1=C(O)/C(=C/c2ccc(-c3ccccc3C(=O)O)o2)SC1=Nc1ccc(OC)cc1 | -23% | -20 | -3 | -28%[12.7 µM] | 5% | 9%
CN(C)CCCN(C(=O)COc1ccccc1)c1nc2c(F)cccc2s1 | -10%[11.4 µM] | 1 | 0 | -46% | -8% | 58%
CCN1C(c2ccc(F)cc2)=CS/C1=C(\C#N)c1nnc2n1-c1ccccc1SC2 | ? | -16 | -11 | 32µM* | ? | -16%
O=S(=O)(c1ccccc1)N1CCN(Cc2cccc(Cl)c2)CC1 | 8.9µM* | 8 | 7 | ? | 32µM* | -54%
CC(C)(Oc1ccc(Cl)cc1)C(=O)Nc1nc2ccc(S(C)(=O)=O)cc2s1 | -31% | / | / | 11µM* | -4%[57.1 µM] | -10%
COC(=O)CCCCCCCCCC[N+]1(C)CCCCC1 | ? | 10 | 11 | 16µM* | -35% | 13%
Cc1sc2ncn(CC(=O)N(C)c3ccc(C(C)C)cc3)c(=O)c2c1S(=O)(=O)N1CCC(C)CC1 | -28% | / | / | -32%[59 µM] | -16% | 11%
Cc1ccc(N2C(=O)c3ccccc3C2Nc2ccccc2F)nc1 (stereo unspecified) | -9% | 0 | 1 | 50µM* | -1% | 59%
CCCCC(=O)NC(c1ccccc1OC)c1ccc2cccnc2c1O (stereo unspecified) | -19%[11.4 µM] | -92* | -76* | 8% | ? | 51%
CC1(C(=O)Nc2ccc3[nH]ncc3c2)CCN1C(=O)C/C=C/c1ccccc1 (stereo unspecified) | / | 1 | 1 | / | / | /
O=C1NCCN/C1=C\C(=O)c1ccccc1 | -28% | 5 | 6 | 1% | ? | 15%
COc1ccc(OCC(=O)NNC(=S)NC(=O)C2CCCCC2)cc1 | / | / | / | 13µM* | -7% | /

Compound activity deposited in PubChem by National Center for Advancing Translational Sciences (NCATS).
